According to PubChem BioAssay (Tox21):
Inconclusive results are not listed. Entries that show only a call come without a potency. Active and inactive are the calls of the source. Calls follow the shape of the full dose curve.
Potency is read from the fitted curve at half-maximal effect.

These molecules were tested against 5-hydroxytryptamine receptor 2A (Homo sapiens) (UniProt P28223) (assay: 5-hydroxytryptamine receptor 2A (HTR2A) small molecule agonists, cell-based qHTS assay (AID 1963587; also: nearly all actives have a fitted effect of over 30% in size)). Settings: HTR2A-CHO cells, calcium flux fluorescence, agonist mode; series mostly up to 76.8 µM.
Sequence of 5-hydroxytryptamine receptor 2A (Homo sapiens) (P28223 whole entry, looked up): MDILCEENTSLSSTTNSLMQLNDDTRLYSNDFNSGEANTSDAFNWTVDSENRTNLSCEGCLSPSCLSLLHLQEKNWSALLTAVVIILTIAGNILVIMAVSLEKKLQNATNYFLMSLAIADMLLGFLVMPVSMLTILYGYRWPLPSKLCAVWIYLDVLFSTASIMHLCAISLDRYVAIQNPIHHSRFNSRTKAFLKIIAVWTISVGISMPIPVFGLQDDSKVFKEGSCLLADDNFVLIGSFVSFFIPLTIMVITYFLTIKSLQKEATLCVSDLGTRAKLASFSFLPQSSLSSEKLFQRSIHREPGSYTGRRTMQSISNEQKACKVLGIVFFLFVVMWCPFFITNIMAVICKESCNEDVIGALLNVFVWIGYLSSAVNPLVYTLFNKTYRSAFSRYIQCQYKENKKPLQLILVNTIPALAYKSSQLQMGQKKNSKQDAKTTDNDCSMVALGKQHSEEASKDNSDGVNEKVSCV
Excerpt: National Center for Advancing Translational Sciences [NCATS]
Division of Preclinical Innovation [DPI]
U.S. Environmental Protection Agency [EPA]
National Institutes of Environmental Health Sciences [NIEHS]
National Toxicology Program [NTP]
U.S. Food and Drug Administration [FDA]
The HTR2A receptor is a subtype of the 5-HT2 receptor that belongs to the serotonin receptor family and is a G protein-coupled receptor (GPCR). The HTR2A-CHO cell line stably expressing human 5-hydroxytryptamine receptor 2A (HTR2A) can be used for screening agonists of interactions between 5-HT2 and its ligands. The HTR2A-CHO calcium flux assay is a homogeneous fluorescence-based assay for detecting the intracellular calcium level using FDSS kinetic plate reader system.
HTR2A-CHO cells were dispensed at 2000 cells/3uL/well in 1536-well black-clear bottom plates using a Multidrop Dispenser. After the assay plates were incubated at a 37 C/5% CO2 incubator for 18 h, 3 uL of Dye Loading Buffer was transferred to the assay plate by a Flying Reagent Dispenser. The assay plates were incubated at 37 C for 1h. For agonist mode, 23 nL of compounds dissolved in DMSO, positive controls or DMSO only was transferred to the assay plate by a pin tool. The fluorescence intensity in the plates was measured using FDSS 7000EX kinetic plate reader for 2 min at 1 sec intervals.
With `CCCCCCOC(=O)CCCCCCCC(=O)OCCCCCC` the Potency was “inactive”.
In the case of `CCCCCCCC/C=C\CCCCCCCC(=O)NCc1ccc(O)c(OC)c1`, the Potency is reported as “inactive”.
`CC(C)(Cc1c[nH]c2ccccc12)NCC(O)COc1ccccc1C#N` (stereo not given) was tested, and the Potency was “inactive”.
For `O=C1Cc2cc(CCN3CCN(c4nsc5ccccc45)CC3)c(Cl)cc2N1`, the Potency was “inactive”.
`CCCCCOC(=O)c1ccc(O)cc1` was tested, and the Potency was 35.1 µM (active).
`O=C(Nc1ncc([N+](=O)[O-])s1)c1cccs1` was tested, and the Potency was “inactive”.
`O=S(=O)(c1cccc2cnccc12)N1CCCNCC1` was tested, and the Potency was “inactive”.
For `O=C(OCC(COC(=O)c1cccnc1)(COC(=O)c1cccnc1)COC(=O)c1cccnc1)c1cccnc1`, the Potency was “inactive”.
In the case of `CCc1ccccc1`, the Potency is reported as “inactive”.
For `Cc1oc(=O)oc1CN1CCN(c2cc3c(cc2F)c(=O)c(C(=O)O)c2n3C(C)S2)CC1` (stereo not given), the Potency was “inactive”.
For `NC(=O)Cn1c(=O)cc(CCN2CCN(c3nccc4sccc34)CC2)c2ccc(F)cc21`, the Potency was “inactive”.
With `C=CC(=O)Nc1cc2c(Nc3ccc(F)c(Cl)c3)ncnc2cc1OCCCN1CCOCC1` the Potency was “inactive”.
`C=C[Si](OC)(OC)OC` was tested, and the Potency was “inactive”.
`CCCCCCOC(=O)c1ccccc1` was tested, and the Potency was “inactive”.
With `C/C(=C\c1ccc(C(=O)O)cc1)c1ccc2c(c1)C(C)(C)CCC2(C)C` the Potency was “inactive”.
With `CCCCCCCC/C=C/CCCCCCCC1=NCCN1CCO` the Potency was “inactive”.
With `CCC(C(=O)NC(=O)NC(C)=O)c1ccccc1` (stereo not given) the Potency was “inactive”.
With `CCCC(=O)OC` the Potency was “inactive”.
`COc1cc(OC)c2ccc(=O)oc2c1` was tested, and the Potency was “inactive”.
For `CN(C)C(=O)Nc1ccccc1`, the Potency was “inactive”.
`O=C(c1ccc(O)cc1)c1ccc(O)c(O)c1O` was tested, and the Potency was “inactive”.
For `COCCOC(=O)CC#N`, the Potency was “inactive”.
For `O=C(O)CN(CCOCCOCCN(CC(=O)O)CC(=O)O)CC(=O)O`, the activation was -0.693% [at 0.292 µM] (inactive).
`CCO[Si](CCCSSSSCCC[Si](OCC)(OCC)OCC)(OCC)OCC` was tested, and the Potency was 49 µM (active).
In the case of `Cc1c(N)cccc1N`, the Potency is reported as “inactive”.
With `O=C1NC(=O)c2cc([N+](=O)[O-])ccc21` the Potency was 55.4 µM (active).
With `CNC(=S)NC` the Potency was “inactive”.
`CC(C)COCC(CN(Cc1ccccc1)c1ccccc1)N1CCCC1` (stereo not given) was tested, and the Potency was 19 µM (active).
In the case of `O=S(=O)(O)c1ccc(Nc2nc(Nc3ccc(/C=C/c4ccc(Nc5nc(Nc6ccc(S(=O)(=O)O)cc6)nc(N(CCO)CCO)n5)cc4S(=O)(=O)O)c(S(=O)(=O)O)c3)nc(N(CCO)CCO)n2)cc1`, the Potency is reported as “inactive”.
`O=C(O)c1nc(Cl)c(Cl)c(Cl)c1Cl` was tested, and the Potency was “inactive”.
In the case of `COc1cc(C)cc(O)c1`, the Potency is reported as “inactive”.
`CC1(C)CCC[C@]2(C)[C@H]3CCO[C@]3(C)CC[C@@H]12` was tested, and the Potency was “inactive”.
`CC(C)c1cccc(C(C)C)c1NC(=O)NS(=O)(=O)c1cc(C(C)(C)O)co1` was tested, and the Potency was “inactive”.
With `CN(C)Cc1cc(C(C)(C)C)c(O)c(C(C)(C)C)c1` the Potency was “inactive”.
For `CCCCCCCCCCCCCCCBr`, the Potency was “inactive”.
For `C=C[Si]1(C)O[Si](C)(C=C)O[Si](C)(C=C)O[Si](C)(C=C)O1` (stereo not given), the Potency was “inactive”.
With `COc1cc(C(=O)OCCCN2CCCN(CCCOC(=O)c3cc(OC)c(OC)c(OC)c3)CC2)cc(OC)c1OC` the Potency was “inactive”.
For `Cc1cc2c(cc1C(F)(F)F)N(C(=O)Nc1ccc(Oc3cccnc3C)nc1)CC2`, the Potency was “inactive”.
For `CCCCCCC(C)Nc1ccc(Nc2ccccc2)cc1` (stereo not given), the Potency was “inactive”.
`Nc1ccc([N+](=O)[O-])c(N)c1` was tested, and the Potency was “inactive”.
